Most compounds without a hit are left out; they make up all but 10% or so of the library.
BAZ2B inh – blocks human BAZ2B; Q9UIF8; AlphaScreen BAZ2B-H3K14Ac peptide displacement; Potency, µM (series often up to 114 µM), without a hit: at the top dose activity change, negative = inhibition, hits mostly inhibitors; 360,000 compounds, 4.4% hits; note: % is set by controls: 0 for no effect and ±100 for the full control effect; nearly all actives have a fitted effect of over 60% in size
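AlphaScreen displacement: compounds (up to 110uM) incubated 30 min at room temperature with a preformed 50 nM BAZ2B/50 nM biotinylated H3K14Ac peptide complex in PBS pH 7.4 with Tween-20. Donor and acceptor beads at 10 ug/mL final added, 20 min light-protected before reading.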
G9a inh – blocks human histone lysine methyltransferase G9a. Q96KQ7. G9a H3K9 monomethylation, AlphaScreen, 2 h. Potency, µM (titrated, usually from 102 µM), for inactives: top-dose activity, negative = inhibition, hits mostly inhibitors. 350,000 compounds, 8.8% hits. AID 504332; note: % is set by controls: 0 for no effect and ±100 for the full control effect; nearly all actives have a fitted effect of over 75% in size
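Methyltransferase reactions run at room temperature for 2 h (20 nM enzyme, 500 nM biotin-H3K9 peptide, 20 uM SAM) after a 15 min compound preincubation; product detected by AlphaScreen beads and anti-H3K9me1 antibody.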
L3MBTL1 block – inhibitors of human L3MBTL1; Q9Y468; AlphaScreen L3MBTL1–H3K9me1 peptide binding; Potency, µM (doses to about 57.1 µM), for the others: top-dose activity, negative = inhibition, hits mostly inhibitors; 230,000 compounds, 0.66% hits; AID 485360; note: % is set by controls: 0 for no effect and ±100 for the full control effect; nearly all actives have a fitted effect of over 60% in size
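First, the protein-peptide complex forms for 30 min at room temperature (L3MBTL1 50 nM, biotinylated H3K9me1 peptide 75 nM). Next, compounds are pin-transferred and incubated 30 min. Finally, AlphaScreen beads are added and read after 30 min.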
HP1b chromo inh – HP1-beta chromodomain-methylated histone interaction inhibition; AID 540317; AlphaScreen HP1-beta / biotin-H3K9me3 peptide binding; Potency, µM (doses to about 114 µM), inactives show at the highest dose activity change, negative = inhibition, hits mostly inhibitors; 390,000 compounds, 0.56% hits; note: nearly all actives have a fitted effect of over 70% in size
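HP1-beta protein (50 nM final) preincubated 30 min at room temperature with biotinylated H3(1-18)K9me3 peptide (50 nM) in PBS pH 7.4, 0.01% Tween-20, then compound added for 30 min. AlphaScreen streptavidin donor/nickel chelate acceptor beads (10 ug/mL final), 30 min dark, luminescence read.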
GLS inhibitor – glutaminase GLS (human) inhibition; O94925; GLS enzymatic activity, qHTS titration; Potency, µM (series often up to 45.5 µM), for the others: at the top dose activity change, negative = inhibition, actives largely listed as inhibitors; 410,000 compounds, 0.21% hits; AID 624170; note: % is set by controls: 0 for no effect and ±100 for the full control effect
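Read-out is an Amplex red fluorescence increase coupled through glutamate oxidase and HRP, measured before and after 30 min room-temperature incubation. hKGA is in 45 mM KH2PO4 (pH 8.2) with 0.02% Tween-20; glutamine added as 1mM solution.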
JMJD2A Tudor – JMJD2A Tudor domain (human) inhibition. 390,000 compounds, 4.4% hits. AlphaScreen JMJD2A-Tudor / H3K4me3 peptide binding. Potency, µM (doses to about 114 µM), for inactives: top-dose activity change, negative = inhibition, actives largely listed as inhibitors. O75164; note: % is set by controls: 0 for no effect and ±100 for the full control effect; nearly all actives have a fitted effect of over 50% in size
Target sequence (O75164 whole entry, looked up, the tested form may be a part): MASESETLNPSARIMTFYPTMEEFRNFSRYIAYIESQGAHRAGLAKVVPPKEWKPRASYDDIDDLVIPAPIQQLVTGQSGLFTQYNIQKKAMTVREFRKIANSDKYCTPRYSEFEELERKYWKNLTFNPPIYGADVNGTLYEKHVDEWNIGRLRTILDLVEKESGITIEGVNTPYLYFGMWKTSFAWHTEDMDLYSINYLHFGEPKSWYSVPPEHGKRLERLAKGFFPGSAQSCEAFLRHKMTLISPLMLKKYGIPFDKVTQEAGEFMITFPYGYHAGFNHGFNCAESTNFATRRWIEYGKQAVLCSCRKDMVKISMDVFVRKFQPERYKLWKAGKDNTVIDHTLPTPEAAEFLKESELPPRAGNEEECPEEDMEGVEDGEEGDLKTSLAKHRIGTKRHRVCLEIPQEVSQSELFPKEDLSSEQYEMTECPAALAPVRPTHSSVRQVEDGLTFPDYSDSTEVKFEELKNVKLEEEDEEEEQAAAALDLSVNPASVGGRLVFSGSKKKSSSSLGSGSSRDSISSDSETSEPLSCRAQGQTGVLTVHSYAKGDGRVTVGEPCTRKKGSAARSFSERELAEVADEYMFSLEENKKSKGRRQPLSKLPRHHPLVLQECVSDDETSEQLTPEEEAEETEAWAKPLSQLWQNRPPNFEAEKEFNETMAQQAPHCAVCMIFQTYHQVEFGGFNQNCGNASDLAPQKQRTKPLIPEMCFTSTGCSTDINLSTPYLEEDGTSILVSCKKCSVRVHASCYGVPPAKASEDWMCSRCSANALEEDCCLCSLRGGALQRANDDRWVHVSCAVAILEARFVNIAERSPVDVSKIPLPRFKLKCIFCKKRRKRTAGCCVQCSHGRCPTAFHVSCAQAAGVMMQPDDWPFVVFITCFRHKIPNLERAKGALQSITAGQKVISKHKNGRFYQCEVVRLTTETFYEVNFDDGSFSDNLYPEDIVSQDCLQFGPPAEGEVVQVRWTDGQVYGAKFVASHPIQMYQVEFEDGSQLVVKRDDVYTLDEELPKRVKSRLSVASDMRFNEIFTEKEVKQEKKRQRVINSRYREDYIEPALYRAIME
Numbers without * were called inactive; ? = inconclusive; / = not tested or not shown; [ ] = dose if it differs, or a comment. Calls come from the whole dose curve; as a rule, active = well fitted curve in the direction sought with a large enough effect; inconclusive = small, poorly fitted or top-dose-only effect, or another doubt; inactive = no such curve, though single readings can be large; an effect the other way counts as inactive or inconclusive. Potency is the fitted concentration of half-maximal effect.

SMILES	BAZ2B inh	G9a inh	L3MBTL1 block	HP1b chromo inh	GLS inhibitor	JMJD2A Tudor
CCOC(=O)C1CC(=O)c2cc(OC)c(OC)cc2C1 (stereo not given)	0.7%	15.7%[2.33 µM]	-1.8%	27.4%	-3.9%	-14.1%
Cc1noc(C)c1C(=O)NC(C)c1ccc(Cl)cc1Cl (stereo not given)	-0.7%	-2.3%	-2.6%	-8.1%	5.7%	-10.0%
O=C(Cn1ncc2c3ccccc3n(Cc3cccc(Cl)c3)c2c1=O)NCc1cccs1	-23.2%	4.1%[59 µM]	/	16.4%	-4.9%	-25.8%
O=C(NNc1ccc([N+](=O)[O-])cc1)C1CC1c1ccccc1 (stereo not given)	-38.2%	10µM*	-7.0%	-19.5%	20.1%	-11.2%
C=CCn1c(=O)c2c(nc(Br)n2Cc2ccccc2Cl)n(C)c1=O	-2.9%[57.1 µM]	-3.3%[59 µM]	0.5%	-10.8%	-20.8%	-6.9%[11.4 µM]
COc1ccc(N2C(=O)/C(=C/N(C)C)NC2=S)cc1	-11.8%	3.55µM*	-0.3%	?	?	17.8µM*
CCCCCCOC(=O)C1(O)CC2OC1(C)n1c3ccccc3c3c4c(c5c6ccccc6n2c5c31)C(=O)NC4 (stereo not given)	/	26.0%[2.33 µM]	/	/	/	/
C=C(C)Cc1c(C)c(C#N)c2[nH]c3ccccc3n2c1=O	-7.4%	-1.6%	/	37.4%	31.6%	-19.7%
CC1CN(c2nnc(NC(=O)c3ccccc3)s2)CC(C)O1 (stereo not given)	-10.7%	56.2µM*	-19.7%	24.8%	-13.0%	-20.1%
CN(C)CCOc1cccc(Cl)c1	?	8.91µM*	-0.5%	?	4.0%	22.4µM*
CCNC(=S)NS(=O)(=O)c1ccc(Cl)cc1	-1.8%	?	-0.4%	-11.1%	0.6%	25.1µM*
O=C(CSc1cn(CC(=O)N2CCCCC2)c2ccccc12)NCc1ccc(F)cc1	?	-30.2%[59 µM]	/	25.1%	2.8%	-12.5%
CC1CC(C(F)F)n2nc(C(=O)O)cc2N1 (stereo not given)	-10.8%	1.3%	/	-2.7%	2.4%	20µM*
CCOC(=O)C1=C(C)N=c2s/c(=C/c3cccc([N+](=O)[O-])c3O)c(=O)n2C1c1ccc(OC)cc1OC (stereo not given)	5.01µM*	7.08µM*	?	7.08µM*	?	11.2µM*
Cc1ccc(CCNC(=O)c2sc3ncccc3c2-n2c(C)ccc2C)cc1	2.8%	-3.4%[59 µM]	/	12.2%[57 µM]	-14.2%	-24.3%
CC(C)(O)C(=O)NNC(=S)Nc1ccc(F)c(Cl)c1	-1.1%	44.7µM*	0.0%	6.0%	?	-15.3%
CCNc1nc(NCC)nc(OCC(=O)O)n1	-27.6%	?	/	6.0%	5.3%	-12.0%
FC(F)(F)Oc1ccc(NC(=S)NCCCN2CCOCC2)cc1	-19.3%	50.1µM*	4.8%	-1.4%	0.7%	-13.7%
COc1ccc(CNC(=O)CCc2c(C)nn(-c3ccc(N4CCOCC4)nn3)c2C)c(OC)c1	-14.5%	0.0%[59 µM]	/	-3.6%	2.5%	-10.7%
CC(=O)c1ccc(NC(=O)c2cc(S(=O)(=O)N3CCOCC3)ccc2C)cc1	-8.2%	10.0%	/	21.7%	-7.1%	-12.1%
Cc1ccc2nc(-c3ccc(NC(=S)NC4CC(C)(C)NC(C)(C)C4)cc3)sc2c1	-33.4%	50.1µM*	-2.8%	-5.3%	-9.0%	-33.9%
O=C(CSC1=NS(=O)(=O)c2cc(Cl)ccc2N1)c1ccc(Cl)cc1	-9.1%	56.2µM*	-5.4%	44.0%	1.7%	-10.7%
Cc1ccc(NC(=O)CSc2nnc(-c3cccnc3)s2)cc1	20.2%	79.4µM*	41.7%	33.1%	0.8%	-6.0%
O=C1Nc2cc(C(=O)NCCCN3CCCC3)ccc2S/C1=C/c1ccccc1F	-38.4%	14.1µM*	/	-10.1%[57 µM]	16.5%	?
CCNC(=S)Nc1cc2oc3ccccc3c2cc1OC	25.6%	25.1µM*	/	10.4%	2.2%	?
SMILES	BAZ2B inh	G9a inh	L3MBTL1 block	HP1b chromo inh	GLS inhibitor	JMJD2A Tudor
CSc1ccc(C2NC(=O)c3ccccc3N2)cc1 (stereo not given)	/	/	/	22.3%	-7.3%	-6.1%
COC(=O)/C=C/c1ccc2c(c1)OCO2	0.2%	11.2%	27.8%	24.6%	5.4%	-7.8%
O=C(Nc1ccc(Br)cc1)c1cc(S(=O)(=O)N2CCc3ccccc32)ccc1F	7.7%	20.1%[59 µM]	/	47.4%	7.1%	-14.4%
CC(=O)c1ccc(NC(=O)c2cnc(N3CCCC3)nc2C)cc1	-3.3%	29.0%[59 µM]	/	43.1%	1.0%	-0.7%
Cc1ccc(-c2nc3sc(CCNC(=O)c4ccc(F)c(F)c4)c(C)n3n2)cc1	-0.1%	2.0%[59 µM]	/	8.3%	-14.7%	-8.1%
COc1cc(NC(=O)CSc2nnc(C)n3c2cc2oc(C)cc23)cc(OC)c1	-8.6%	3.0%[59 µM]	/	41.9%	1.3%	7.7%
COc1cccc(C(C2=C(O)CC(C)(C)CC2=O)C2C(=O)CC(C)(C)CC2=O)c1 (stereo not given)	1.2%	44.7µM*	8.2%	42.7%	44.3%	-15.2%
COc1cc(C(=O)N=c2sc3ccccc3n2C)cc(OC)c1OC	-10.5%	4.3%	2.7%	17.7%	-7.7%	50.1µM*
CO[C@H]1C=CO[C@@]2(C)Oc3c(C)c(O)c4c(O)c(c(C=NN5CCN(C)CC5)c(O)c4c3C2=O)NC(=O)C(C)=CC=C[C@H](C)[C@H](O)[C@@H](C)[C@@H](O)[C@@H](C)[C@H](OC(C)=O)[C@@H]1C	44.7µM*	?	-25.2%	-22.1%	1.9%	?
CCCCN(C(=O)c1ccccc1F)c1c(N)n(CCC)c(=O)[nH]c1=O	-12.5%	7.9%	/	29.0%	1.0%	79.4µM*
COC(=O)[C@@]1(Cc2ccc(F)cc2)[C@H]2c3cc(C(=O)N4CCCC4)n(CCc4ccc(O)c(O)c4)c3C[C@H]2CN1C(=O)c1ccccc1	39.8µM*	7.08µM*	-25.8%	/	/	/
CCCS(=O)(=O)c1nc(S(=O)(=O)c2ccc(C)cc2)c(NC)s1	-2.9%	34.2%[59 µM]	/	21.8%	-2.4%	-10.7%
COc1ccc(S(=O)(=O)N2CCCN(CC(=O)Nc3ccc(OC)c(Cl)c3)CC2)cc1	-8.8%	44.7µM*	-14.1%	43.7%	13.0%	-19.7%
O=C(Nc1ccccn1)c1ccc2ccccc2c1O	-20.3%	31.6µM*	3.2%	56.7%	-25.8%	11.8%[57.1 µM]
Cc1cc[n+](-c2[nH]c(=O)sc2/C=N/NC([S-])=Nc2ccccc2)cc1C	?	31.6µM*	-24.8%	?	28.3%	?
O=C(c1cccc(S(=O)(=O)N2CCOCC2)c1)N1CCCc2ccccc21	10.1%	11.2%[12.7 µM]	1.0%[11.4 µM]	33.6%	18.3%	-7.2%
CC(C)(C)c1ccc(/C=N/NC(=S)NCc2ccccc2)cc1	-0.3%	23.7%[59 µM]	-4.1%	23.6%	2.4%	-13.6%
COc1ccc(OC)c(C(=O)NC(CC(N)=O)c2ccc(N3CCC(Cc4ccccc4)CC3)c([N+](=O)[O-])c2)c1 (stereo not given)	44.7µM*	/	-8.9%	-19.9%	-10.6%	?
COCCOC(=O)c1c(C)n(C)c2ccc(OC(=O)N3CCOCC3)cc12	/	-14.4%[59 µM]	30.1%	26.0%	-7.7%	-5.4%
CCN(c1ccccc1)c1nc(=O)c2cccnc2s1	-13.9%	35.5µM*	3.2%	20.5%	-2.3%	-0.7%
O=C1C=CC(=O)N1c1ccc2c(c1)Cc1cc(F)ccc1-2	/	/	/	3.7%[57 µM]	-3.5%	-2.8%
